Assay outcomes: PubChem, National Center for Advancing Translational Sciences (NCATS)
Luc counter – blocks Kinase-Glo luciferase, a counter-screen artifact; Q27757; Kinase-Glo luciferase, ATP luminescence, 8 min; Potency, µM (doses to about 38.3 µM), hits mostly inhibitors; 200,000 tested, 0.28% active; AID 1379; active means well fitted inhibition curve with a large enough effect; inconclusive means small, poorly fitted or top-dose-only effect; further: nearly all actives have a fitted effect of over 60% in size
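Substrate mix (final 50 mM imidazole pH 7.2, 50 mM KCl, 7 mM MgCl2, 10 uM ATP, 0.01% Tween 20, 0.05% BSA) plus pin-tool compound, then Kinase-Glo detection mix; 8 min ambient, luminescence read.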
KCNH2 WT inh – inhibitors of human wildtype KCNH2 potassium channel. U2OS, BacMam KCNH2, thallium flux FluxOr; active compounds read low. activity change, % at 1.84 µM. Q12809. AID 720551. 340,000 tested, 0.37% active;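 active means maximum activity change below -70%; inconclusive means maximum activity change between -70% and -50%; inactive means maximum activity change above -50%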
Target sequence (Q12809 whole entry, looked up): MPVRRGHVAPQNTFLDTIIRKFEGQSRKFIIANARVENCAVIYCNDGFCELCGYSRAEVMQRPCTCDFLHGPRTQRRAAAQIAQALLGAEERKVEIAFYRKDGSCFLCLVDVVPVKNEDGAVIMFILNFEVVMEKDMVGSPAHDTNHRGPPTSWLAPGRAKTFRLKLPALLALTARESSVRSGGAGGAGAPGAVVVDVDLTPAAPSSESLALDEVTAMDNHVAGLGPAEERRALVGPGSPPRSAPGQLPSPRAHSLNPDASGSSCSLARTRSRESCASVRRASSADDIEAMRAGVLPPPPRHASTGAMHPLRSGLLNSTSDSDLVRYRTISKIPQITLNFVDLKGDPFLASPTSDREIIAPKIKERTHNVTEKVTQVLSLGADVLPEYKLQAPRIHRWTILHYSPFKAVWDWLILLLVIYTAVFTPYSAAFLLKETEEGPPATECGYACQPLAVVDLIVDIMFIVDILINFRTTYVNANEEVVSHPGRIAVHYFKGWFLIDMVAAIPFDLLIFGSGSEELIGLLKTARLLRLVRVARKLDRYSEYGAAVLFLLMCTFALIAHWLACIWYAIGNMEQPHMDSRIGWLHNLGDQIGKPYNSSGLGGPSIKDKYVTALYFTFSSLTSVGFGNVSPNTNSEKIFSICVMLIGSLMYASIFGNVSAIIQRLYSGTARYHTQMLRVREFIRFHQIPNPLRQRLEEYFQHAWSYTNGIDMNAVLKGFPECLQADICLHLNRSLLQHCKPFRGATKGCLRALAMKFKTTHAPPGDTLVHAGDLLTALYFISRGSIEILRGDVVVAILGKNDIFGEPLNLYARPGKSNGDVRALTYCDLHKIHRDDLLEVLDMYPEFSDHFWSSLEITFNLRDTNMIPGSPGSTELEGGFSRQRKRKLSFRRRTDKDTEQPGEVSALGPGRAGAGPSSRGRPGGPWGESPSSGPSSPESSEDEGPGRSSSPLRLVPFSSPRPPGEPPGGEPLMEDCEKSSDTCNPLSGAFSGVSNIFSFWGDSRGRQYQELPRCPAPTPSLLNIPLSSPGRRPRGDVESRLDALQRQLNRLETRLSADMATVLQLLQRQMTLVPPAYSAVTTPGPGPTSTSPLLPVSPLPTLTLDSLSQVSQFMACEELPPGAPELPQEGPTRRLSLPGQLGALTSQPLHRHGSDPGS
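U2OS cells were transduced with wild-type KCNH2 virus (2.03 x 10^8 / mL) for 4 h at room temperature, then cultured overnight at 37 C. Thallium flux was read with FluxOr dye. Rate constants were normalized to DMSO controls.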
KCNH2 3.1 inh – KCNH2 3.1 (human) potassium channel inhibition; 340,000 tested, 0.95% active; activity change, % (tested at about 1.8 µM); U2OS KCNH2 3.1, thallium flux FluxOr; active compounds read low;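 active means maximum activity change below -70%; inconclusive means maximum activity change from -70% to -50%; inactive means maximum activity change above -50%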;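 further: thallium influx rate constant from kinetic fluorescence after stimulation buffer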
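We transduce U2OS cells with the mutant 3.1 virus, culture them overnight, load FluxOr with Red40 quencher for 45 min, then add stimulation buffer and read kinetically for 2 min to derive a normalized rate constant.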
Each line names hits and unclear results; the compound was inactive in the other large screens. In the library only some 1.2% were active in any assay of this set; here they are far more common.

CC(CCc1ccc(O)cc1)NC(c1ccccc1)c1ccc(Cl)cc1 (configuration not stated)	none (no result: Luc counter)
Cc1nn(Cc2ccc([N+](=O)[O-])cc2)c(=O)n1-c1ccc(Cl)cc1	KCNH2 3.1 inh -77.6
Clc1cccc(-c2nnc(SC/C=C/c3ccccc3)n2Cc2ccco2)c1	KCNH2 3.1 inh -97.7
CCOc1cc(CNCc2ccccc2)ccc1OCc1ccc(Cl)cc1	none (no result: Luc counter)
CCn1c(SCC(=O)Nc2ccc3c(c2)OCCO3)nnc1-c1cccs1	KCNH2 3.1 inh -81
CCOc1ccc(CCNC(=O)COC(=O)CCc2cc(OC)c(OC)c(OC)c2)cc1OCC	none (no result: Luc counter)
CCOc1cc(CNCCc2ccc(S(N)(=O)=O)cc2)ccc1OCc1ccccc1	none (no result: KCNH2 3.1 inh)
COc1ccccc1CNC(=O)Cc1ccc(C)cc1	none (no result: KCNH2 WT inh)
O=[N+]([O-])c1ccc(Cl)c(S(=O)(=O)Nc2cccc(S(=O)(=O)NC3=NCCC3)c2)c1	none (no result: Luc counter)
COc1ccc(Nc2ccc([N+](=O)[O-])cn2)cc1	none (no result: Luc counter)
COCOc1c2c(c(OCOC)c3c(OCOC)cccc13)/C(=N/N[S+](=O)([O-])c1ccc(C)cc1)C1=C2CCCC1	none (no result: KCNH2 WT inh, KCNH2 3.1 inh)
NCCc1c(-c2ccccc2)n(-c2ccccc2)c2ccccc12	none
O=C(O)c1ccc2c3c(cccc13)C(=O)N(c1ccccc1)C2=O	KCNH2 3.1 inh -103.7
CC(=O)Nc1ccc(OCC(O)Cn2cccn2)cc1 (configuration not stated)	KCNH2 3.1 inh -201 (no result: Luc counter)
CCN(C(=O)COC(=O)C1=COCCO1)c1c(N)n(Cc2ccccc2)c(=O)[nH]c1=O	none (no result: Luc counter)
COc1ccc(N(CC(=O)N2CCN(Cc3ccc4c(c3)OCO4)CC2)S(=O)(=O)c2ccc(F)cc2)cc1	KCNH2 3.1 inh -86.1 (no result: Luc counter)
CC(NC(=O)c1ccccc1)C(=O)NC1CCCc2ccccc21 (configuration not stated)	none (no result: Luc counter)
CCCOc1cccc(-c2nn(-c3ccccc3)cc2/C=C(\C#N)C(=O)NCCCn2ccnc2)c1	KCNH2 WT inh -187
Cc1ccc(C(c2nnnn2Cc2ccccc2)N2CCN(Cc3ccccc3)CC2)cc1 (configuration not stated)	KCNH2 WT inh -77.4, KCNH2 3.1 inh inconclusive
CCCC(=O)N(CCN1CCOCC1)c1nc2c(OC)ccc(C)c2s1	none (no result: Luc counter)
CCOC(=O)N1CCN(C(=O)c2ccc3c(c2)sc2nc(-c4ccc(OC)cc4)cn23)CC1	none
Nc1nonc1-n1nnc(C(=O)N/N=C/c2cccc(F)c2)c1CN1CCCCCC1	none (no result: Luc counter)
CCCc1cc(C(=O)Nc2ccc(C(=O)c3ccc(C)cc3)cc2)n(C)n1	none (no result: Luc counter)
Cn1cccc1C(=O)N1CCC2(CCN(Cc3nccs3)CC2)CC1	none (no result: KCNH2 WT inh, KCNH2 3.1 inh)
O=C(c1ccc2c(c1)OCO2)N1CCCN(C(=O)c2ccc3c(c2)OCO3)CC1	none
Cc1occc1-c1nnc(SCC(=O)Nc2c(F)cccc2F)n1C	none (no result: Luc counter)
Cc1cccc(CN2CCN(CCCc3ccccc3)CC2)c1	none (no result: KCNH2 WT inh, KCNH2 3.1 inh)
Cc1cccc(CN2C(=O)NC(c3ccccc3)(c3ccccc3)C2=O)c1	KCNH2 3.1 inh -89.2 (no result: Luc counter)
CC[C@]12CCCN3CCc4c(n(c5ccccc45)C(=O)C1)[C@@H]32	KCNH2 3.1 inh inconclusive (no result: Luc counter)
c1ccc(-c2noc(-c3ccc4ccccc4c3)n2)nc1	Luc counter 10µM
COc1ccc(CNC(C)CCc2ccccc2)cc1 (configuration not stated)	none (no result: Luc counter)
CC(OC(=O)c1ccc(F)c(S(=O)(=O)N2CCOCC2)c1)C(=O)NCC1CCCCC1 (configuration not stated)	none (no result: Luc counter)
O=C(c1ccc2c(c1)OCCO2)C1CCN(C(=O)c2ccc(F)cc2)CC1	KCNH2 WT inh -159
Cc1ccc(S(=O)(=O)CNC(=S)c2ccc3ccccc3c2)cc1	none
COC(=O)c1sc(NC(=O)c2ccc(C)o2)nc1C	Luc counter 6.31µM
CCN(N=O)c1ccc(C=C2C=Cc3ccccc32)cc1	none (no result: Luc counter)
CN(C)c1ccc(/C=C2/C[N+](C)(C)C/C(=C/c3ccc(N(C)C)cc3)C2=O)cc1	none (no result: Luc counter, KCNH2 3.1 inh)
COc1ccc(OC)c(NC(=S)N2CCN(Cc3ccccc3)CC2)c1	none
COc1ccc(CN(C(=O)CSc2nnc(-c3ccc(F)cc3)o2)c2ccc(F)cc2)cc1	none
COCCN(C(=O)COC(=O)CNC(=O)c1ccc(C)cc1)c1c(N)n(Cc2ccccc2)c(=O)[nH]c1=O	none (no result: Luc counter)
COc1ccc(CCN(C)CCCN2CC(c3ccccc3)CC2=O)cc1OC (configuration not stated)	KCNH2 3.1 inh -88
Clc1ccc2nc(C3CCN(Cc4ccccc4)CC3)[nH]c2c1	KCNH2 3.1 inh inconclusive
Cc1cc(C(=O)NCc2ccco2)sc1C	none (no result: Luc counter)
O=C(NCCCN1CCOCC1)c1ccc(NS(=O)(=O)c2ccccc2)cc1	none (no result: Luc counter, KCNH2 3.1 inh)
COc1ccc(-c2cc(C3CCN(c4cc(Cl)nc(N)n4)CC3)[nH]n2)cc1	none
Cc1ccc(NC(=O)CN2C(=O)NC(Cc3c[nH]c4ccccc34)C2=O)cc1 (configuration not stated)	KCNH2 3.1 inh -101 (no result: Luc counter)
CCCCCCN1C[C@@H](O)[C@H](n2cc(-c3ccc(F)cc3)nn2)C[C@@H]1c1ccc(C)cc1	KCNH2 3.1 inh inconclusive (no result: Luc counter)
COc1ccc(CC2(CO)CCN(Cc3ccc(OC(F)(F)F)cc3)CC2)cc1	KCNH2 WT inh inconclusive, KCNH2 3.1 inh -81
Cc1ccc(C(=O)N2c3ccccc3CC2C)o1 (configuration not stated)	Luc counter 11µM
Cc1cccc(Cn2c(N3CCN(CCO)CC3)nc3c2c(=O)[nH]c(=O)n3C)c1	none (no result: Luc counter)
Cn1c(=O)[nH]c(=O)c2c1nc(SCCN1CCCCC1)n2Cc1ccccc1	KCNH2 3.1 inh -74
c1ccc(CCNCCCOc2cccc3ccccc23)cc1	none (no result: Luc counter)
CCCCCCc1nc(C(N)=O)c2[nH]c(=O)n(-c3ccccc3F)c2n1	none (no result: Luc counter)
CCC(COC)NC(=O)CCc1nnc(Cc2c[nH]c3ccccc23)o1 (configuration not stated)	none (no result: Luc counter)
COc1ccc(C(=O)C=Cc2ccc(OCc3ccccc3)c(OC)c2)cc1OC	KCNH2 3.1 inh -72 (no result: Luc counter)
c1coc(CNc2nc(N3CCCCC3)nc3ccccc23)c1	none
COc1ccc(CC2(CO)CCN(C(C)COc3ccccc3)CC2)cc1 (configuration not stated)	KCNH2 3.1 inh -94
CCc1ccc2c(c1)Sc1ccccc1CC2N1CCN(C)CC1 (configuration not stated)	KCNH2 WT inh inconclusive, KCNH2 3.1 inh -96 (no result: Luc counter)
CN(C)S(=O)(=O)c1cccc(NC(=O)COC(=O)CCC(=O)c2cccs2)c1	none
Cc1ccc(CN2CCC(c3cc(-c4ccc(Cl)cc4)n[nH]3)CC2)cc1	KCNH2 WT inh -83.9, KCNH2 3.1 inh -101.6 (no result: Luc counter)
O=C(C1COc2ccccc2O1)N1CCN(c2ccc(F)cc2)CC1 (configuration not stated)	none
C=CCn1c(SCCN2CCCCC2)nc2c1c(=O)[nH]c(=O)n2C	none
O=C(CN1C(=O)c2ccccc2C1=O)NC1CCS(=O)(=O)C1 (configuration not stated)	KCNH2 3.1 inh -84.9 (no result: Luc counter)
CCn1c(SCC(=O)Nc2ccccc2F)nnc1-c1ccoc1C	KCNH2 3.1 inh -118.2 (no result: Luc counter)
Cc1ccc(S(=O)(=O)NCc2ccccc2)cc1	none
CCOC(=O)C1=C(COC(=O)c2cccnc2SC)NC(=O)NC1C (configuration not stated)	none (no result: Luc counter)
COC(=O)/C=c1/sc2nc3ccccc3n2c1=O	none
COc1ccc(-c2n(CC(=O)OC3CC(C)CCC3C(C)C)c3ccccc3[n+]2C)cc1 (configuration not stated)	Luc counter 3.5µM
CCOc1ccc(Oc2ccccc2NS(=O)(=O)c2ccc(CCC(=O)O)cc2)cc1	none (no result: Luc counter)
CCOc1ccc(NC(=O)CN2CCN(CC(=O)Nc3cccc(F)c3)CC2)cc1	KCNH2 3.1 inh -85
